# Source: PubChem BioAssay (EPA / NIEHS)
# Several values for one entry are separate records, joined by “and”; a condition that tells them apart may be missing. Identical values can stand only once. Records with an inconclusive call do not appear. Activity calls are given as the source filed them. Rule for the calls, unless noted: active = hit-call score of the fitted dose curve at least 0.9, where 1 is the maximum; inconclusive = response in the unintended direction; inactive = score below 0.9.
# What was measured:
# [1] = biological target: human Retinoic Acid Receptor beta (RARb), RARB (gene 5915) (UniProt P10826); experiment: ATG_RARb_TRANS: Attagene TRANS-FACTORIAL HepG2 Assay for human Retinoic Acid Receptor beta (AID 2283004)
# human Retinoic Acid Receptor beta (RARb), RARB (gene 5915), sequence (P10826 whole entry, looked up, the tested form may be a part): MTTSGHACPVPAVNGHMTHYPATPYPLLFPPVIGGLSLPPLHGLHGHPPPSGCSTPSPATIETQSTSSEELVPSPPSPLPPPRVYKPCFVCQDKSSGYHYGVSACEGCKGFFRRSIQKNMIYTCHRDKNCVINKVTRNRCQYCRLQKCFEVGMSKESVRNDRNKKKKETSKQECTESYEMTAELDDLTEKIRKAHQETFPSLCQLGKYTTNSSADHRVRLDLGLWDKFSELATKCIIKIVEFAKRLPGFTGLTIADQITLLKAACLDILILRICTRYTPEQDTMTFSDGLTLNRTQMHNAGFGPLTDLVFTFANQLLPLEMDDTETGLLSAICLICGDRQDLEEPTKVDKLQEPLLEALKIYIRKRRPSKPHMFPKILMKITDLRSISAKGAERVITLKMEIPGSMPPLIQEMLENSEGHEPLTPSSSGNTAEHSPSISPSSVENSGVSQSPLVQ
# How it was run: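 Readout is reporter mRNA induction: RNA reverse-transcribed, PCR-amplified, FAM-labelled, HpaI-cut and resolved by capillary electrophoresis. Transiently transfected HepG2 cells carrying exogenous NR–Gal4 chimeras were dosed for 24 h; activity fitted upward relative to DMSO.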
# [2] = biological target: Nuclear receptor subfamily 1 group I member 2 (Homo sapiens) (UniProt O75469); experiment: ATG_PXR_TRANS: Attagene TRANS-FACTORIAL HepG2 Assay for human Pregnane X Receptor (PXR) (AID 2283008)
# Nuclear receptor subfamily 1 group I member 2 (Homo sapiens), sequence (O75469 whole entry, looked up, the tested form may be a part): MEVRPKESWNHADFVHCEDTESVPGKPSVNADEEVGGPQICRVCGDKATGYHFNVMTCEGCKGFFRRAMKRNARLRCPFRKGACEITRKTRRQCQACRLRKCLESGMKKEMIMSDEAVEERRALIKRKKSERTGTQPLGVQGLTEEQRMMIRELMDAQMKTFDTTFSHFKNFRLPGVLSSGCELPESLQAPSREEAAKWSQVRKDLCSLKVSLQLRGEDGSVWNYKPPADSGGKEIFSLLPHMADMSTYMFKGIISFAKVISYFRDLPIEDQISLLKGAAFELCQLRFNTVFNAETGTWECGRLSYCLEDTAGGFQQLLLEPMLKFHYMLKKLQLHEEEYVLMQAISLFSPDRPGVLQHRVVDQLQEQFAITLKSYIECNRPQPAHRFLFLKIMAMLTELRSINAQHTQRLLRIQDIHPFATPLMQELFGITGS
# How it was run: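 Measures mRNA induction of a GAL4-UAS-driven reporter in human HepG2 cells transiently expressing PXR fused to Gal4, following 24 h treatment. DMSO served as negative control and baseline.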
# [3] = biological target: human RAR-related Orphan Receptor beta (RORb), RORB (gene 6096) (UniProt Q92753); experiment: ATG_RORb_TRANS: Attagene TRANS-FACTORIAL HepG2 Assay for human RAR-related Orphan Receptor beta (RORb) (AID 2283010)
# human RAR-related Orphan Receptor beta (RORb), RORB (gene 6096), sequence (Q92753 whole entry, looked up, the tested form may be a part): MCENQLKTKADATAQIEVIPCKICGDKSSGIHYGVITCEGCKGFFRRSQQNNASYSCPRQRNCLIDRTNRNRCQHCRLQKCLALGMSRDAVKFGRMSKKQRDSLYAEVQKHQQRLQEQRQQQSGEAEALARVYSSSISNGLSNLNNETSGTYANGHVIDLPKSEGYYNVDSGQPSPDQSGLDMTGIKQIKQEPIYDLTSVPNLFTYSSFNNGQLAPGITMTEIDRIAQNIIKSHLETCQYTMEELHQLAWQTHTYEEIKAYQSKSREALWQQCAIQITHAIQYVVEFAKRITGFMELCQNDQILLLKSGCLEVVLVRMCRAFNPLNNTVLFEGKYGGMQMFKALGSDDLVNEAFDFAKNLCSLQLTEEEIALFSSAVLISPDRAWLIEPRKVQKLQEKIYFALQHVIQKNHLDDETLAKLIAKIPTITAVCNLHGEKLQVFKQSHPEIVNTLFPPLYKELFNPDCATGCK
# How it was run: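 HepG2 cells were transiently transfected with multiplexed GAL4-UAS reporter units expressing chimeric nuclear receptor–GAL4 proteins, then dosed for 24 h. Reporter mRNA was quantified by RT-PCR with fluorescent labelling and capillary electrophoresis; gain of signal was fitted relative to DMSO.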
# [4] = biological target: Peroxisome proliferator-activated receptor gamma (Homo sapiens) (UniProt P37231); experiment: ATG_PPARg_TRANS: Attagene TRANS-FACTORIAL HepG2 Assay for human Peroxisome Proliferator-activated Receptor-gamma (PPARg) (AID 2283007)
# Peroxisome proliferator-activated receptor gamma (Homo sapiens), sequence (P37231 whole entry, looked up, the tested form may be a part): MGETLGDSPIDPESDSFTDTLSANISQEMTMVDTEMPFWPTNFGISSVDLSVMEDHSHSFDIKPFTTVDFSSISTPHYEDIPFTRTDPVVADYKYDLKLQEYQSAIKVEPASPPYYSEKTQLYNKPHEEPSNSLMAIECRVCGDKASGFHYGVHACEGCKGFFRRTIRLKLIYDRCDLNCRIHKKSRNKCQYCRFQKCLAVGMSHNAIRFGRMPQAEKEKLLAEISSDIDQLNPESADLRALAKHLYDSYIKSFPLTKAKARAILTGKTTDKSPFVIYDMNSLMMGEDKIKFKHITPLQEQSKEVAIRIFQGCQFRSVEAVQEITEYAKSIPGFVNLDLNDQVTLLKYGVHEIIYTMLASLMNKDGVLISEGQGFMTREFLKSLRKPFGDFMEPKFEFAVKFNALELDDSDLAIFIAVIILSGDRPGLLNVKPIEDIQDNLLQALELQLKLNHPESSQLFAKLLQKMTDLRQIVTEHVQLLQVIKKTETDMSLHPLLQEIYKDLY
# How it was run: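 A TRANS-format multiplexed reporter assay measures activity of an exogenous chimeric NR-Gal4 protein in HepG2 cells. After 24 h of chemical exposure, reporter transcripts are amplified, fluorescently labelled and sized by capillary electrophoresis, with gain of signal scored against DMSO.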
# [5] = biological target: Retinoic acid receptor alpha (Homo sapiens) (UniProt P10276); experiment: ATG_RARa_TRANS: Attagene TRANS-FACTORIAL HepG2 Assay for human Retinoic Acid Receptor alpha (RARa) (AID 2283005);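 for AC50: potency for increased reporter signal meaning RARa activation over DMSO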
# Retinoic acid receptor alpha (Homo sapiens), sequence (P10276 whole entry, looked up, the tested form may be a part): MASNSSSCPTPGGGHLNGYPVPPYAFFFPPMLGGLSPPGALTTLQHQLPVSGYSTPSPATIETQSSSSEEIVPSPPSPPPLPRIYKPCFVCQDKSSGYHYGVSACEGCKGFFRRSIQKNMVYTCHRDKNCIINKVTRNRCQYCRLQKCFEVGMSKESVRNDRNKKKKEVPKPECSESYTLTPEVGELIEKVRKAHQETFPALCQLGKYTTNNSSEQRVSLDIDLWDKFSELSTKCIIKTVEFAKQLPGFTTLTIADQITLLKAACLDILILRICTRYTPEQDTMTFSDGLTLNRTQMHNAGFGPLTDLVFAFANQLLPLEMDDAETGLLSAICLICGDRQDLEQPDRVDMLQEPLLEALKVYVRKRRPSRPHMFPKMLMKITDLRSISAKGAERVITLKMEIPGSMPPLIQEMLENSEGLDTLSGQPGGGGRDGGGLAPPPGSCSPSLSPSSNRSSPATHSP
# How it was run: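 HepG2 cells transiently transfected with multiple reporter units expressing chimeric RARα-GAL4 fusion, with GAL4-UAS-driven reporters. After 24 h compound exposure, reporter mRNA induction quantified by RT-PCR and capillary electrophoresis with fluorescent labeling; gain-of-signal fitted relative to DMSO control.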
# [6] = biological target: human Retinoic Acid Receptor gamma (RARg), RARG (gene 5916) (UniProt P13631); experiment: ATG_RARg_TRANS: Attagene TRANS-FACTORIAL HepG2 Assay for human Retinoic Acid Receptor gamma (RARg) (AID 2283009)
# human Retinoic Acid Receptor gamma (RARg), RARG (gene 5916), sequence (P13631 whole entry, looked up, the tested form may be a part): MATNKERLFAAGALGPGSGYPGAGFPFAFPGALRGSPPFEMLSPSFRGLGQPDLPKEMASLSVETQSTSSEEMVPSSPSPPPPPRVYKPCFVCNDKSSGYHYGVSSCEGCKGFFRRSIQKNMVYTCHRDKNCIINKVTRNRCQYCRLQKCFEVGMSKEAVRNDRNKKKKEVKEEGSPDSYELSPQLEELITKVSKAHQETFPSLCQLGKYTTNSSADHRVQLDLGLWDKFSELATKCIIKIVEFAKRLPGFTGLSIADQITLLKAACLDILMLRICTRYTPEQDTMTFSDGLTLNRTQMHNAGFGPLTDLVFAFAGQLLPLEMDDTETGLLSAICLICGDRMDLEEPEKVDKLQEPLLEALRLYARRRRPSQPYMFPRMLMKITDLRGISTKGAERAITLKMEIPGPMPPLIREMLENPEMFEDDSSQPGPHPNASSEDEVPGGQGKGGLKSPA
# How it was run: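 HepG2 cells transiently transfected with multiplexed reporter units expressing chimeric RARg-GAL4 and GAL4-UAS-driven reporters; 24 h compound exposure. Reporter mRNA quantified by RT-PCR with fluorescent labelling and capillary electrophoresis; gain-of-signal fitted relative to DMSO baseline.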
# [7] = read-out: Intercellular Adhesion Molecule 1 (ICAM1), ICAM1 (gene 3383); experiment: BSK_3C_ICAM1: BioMAP Diversity Plus: 3C Assay for Intercellular Adhesion Molecule 1 (ICAM1) Biomarker Activity (AID 2283003; active = hit-call score of the fitted dose curve at least 0.9, where 1 is the maximum; inactive = score below 0.9); settings: primary human endothelial cells (HUVEC); actives raise or lower the signal
# How it was run: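 Primary human umbilical vein endothelial cells in the BioMAP 3C system were exposed to chemicals for 24 h, then ICAM-1 was quantified by ELISA. Activity was fitted bidirectionally against the DMSO negative control baseline.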
# [8] = BSK_3C_Proliferation: Cell Proliferation Assessment in the BioMAP Diversity Plus: 3C Assay (AID 2283006; active = hit-call score of the fitted dose curve at least 0.9, where 1 is the maximum; inactive = score below 0.9;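 for AC50: potency may reflect either rise or fall in cell number versus DMSO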); settings: primary human endothelial cells (HUVEC)
# How it was run: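 Human umbilical vein endothelial cells were grown sub-confluent and exposed to chemical for 48 h, then fixed with 10% TCA and stained with 0.1% sulforhodamine B; absorbance at 560 nm gave relative cell number, fitted bidirectionally against DMSO baseline.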
smiles,measurement,setting,value
CC(C)OCCO,outcome,[1],inactive
same,outcome,[2],inactive
same,outcome,[3],inactive
C=C[Si]1(C)O[Si](C)(C=C)O[Si](C)(C=C)O[Si](C)(C=C)O1 (centres undefined),outcome,[4],inactive
COc1cc(C(C)C)ccc1C,outcome,[1],inactive
same,outcome,[5],inactive
Brc1ccc(Br)c(Br)c1,outcome,[5],inactive
same,outcome,[4],inactive
same,outcome,[2],inactive
same,outcome,[6],inactive
same,outcome,[3],inactive
CC(=O)OCCCc1ccccc1,outcome,[5],inactive
same,outcome,[2],inactive
C[C@H](CCC(=O)NCC(=O)O)[C@H]1CC[C@H]2[C@@H]3[C@H](O)C[C@@H]4C[C@H](O)CC[C@]4(C)[C@H]3C[C@H](O)[C@]12C,outcome,[1],inactive
same,outcome,[5],inactive
same,outcome,[4],inactive
same,outcome,[3],inactive
C=COCCOCCOC=C,outcome,[4],inactive
C[C@H]1C[C@@H](O)CC(C)(C)C1,outcome,[1],inactive
same,outcome,[5],inactive
same,outcome,[4],inactive
same,outcome,[2],inactive
same,outcome,[3],inactive
C=C1C[C@]23C[C@@]1(O)CC[C@H]2[C@@]12C=C[C@H](O)[C@@](C)(C(=O)O1)[C@H]2[C@@H]3C(=O)O,outcome,[4],inactive
CCNCCO,outcome,[1],inactive
same,outcome,[4],inactive
O=C1NC2NC(=O)NC2N1 (centres undefined),outcome,[5],inactive
same,outcome,[4],inactive
same,outcome,[3],inactive
CCC(=O)O[C@@H]1C[C@H]2CC[C@]1(C)C2(C)C,outcome,[1],inactive
same,outcome,[5],inactive
same,outcome,[2],inactive
same,outcome,[3],inactive
O=C(O)COCC(=O)O,outcome,[5],inactive
same,outcome,[2],inactive
same,outcome,[3],inactive
CCCC[P+](CCCC)(CCCC)CCCC,outcome,[5],inactive
same,outcome,[2],inactive
O=C1OC[C@H](Cc2cccc(O)c2)[C@H]1Cc1cccc(O)c1,outcome,[7],inactive
same,outcome,[8],inactive
same,outcome,[4],inactive
same,AC50,[2],7.35 µM (active)
same,outcome,[6],inactive
same,outcome,[3],inactive
CS(C)=O,outcome,[5],inactive
same,outcome,[2],inactive
same,outcome,[6],inactive
same,outcome,[3],inactive
CCc1cc(C(C)(C)C)c(O)c(C(C)(C)C)c1,outcome,[1],inactive
same,outcome,[5],inactive
same,AC50,[4],61 µM (active)
same,AC50,[2],26.8 µM (active)
CC1CC(O)CC(C)(C)C1 (centres undefined),outcome,[1],inactive
same,outcome,[5],inactive
same,outcome,[2],inactive
same,outcome,[3],inactive
CCOc1ccccc1O,outcome,[5],inactive
same,outcome,[4],inactive
same,outcome,[2],inactive
same,outcome,[3],inactive
COC(=O)c1ccc(C)cc1C1=NC(C)(C(C)C)C(=O)N1 (centres undefined) (tested in a mixture with another compound),outcome,[5],inactive
same,outcome,[2],inactive
CCOC(=O)C(C#N)=C(c1ccccc1)c1ccccc1,outcome,[7],inactive
same,AC50,[8],20 µM (active) and 8.88 µM (active)
same,AC50,[4],7.45 µM (active)
same,AC50,[2],1.24 µM (active)
O=C(O)c1cccnc1C(=O)O,outcome,[1],inactive
same,outcome,[5],inactive
C[N+](C)(C)CCCCCC[N+](C)(C)C,outcome,[1],inactive
same,outcome,[4],inactive
same,outcome,[2],inactive
CC(C)=CCCC(C)CCOC=O (centres undefined),outcome,[4],inactive
same,outcome,[2],inactive
C=CCN(CC=C)CC=C,outcome,[1],inactive
same,outcome,[2],inactive
same,outcome,[3],inactive
CSc1c(Cl)c(Cl)c(Cl)c(Cl)c1Cl,outcome,[1],inactive
same,AC50,[4],6.23 µM (active)
same,AC50,[2],8.95 µM (active)
same,outcome,[6],inactive
CCCCCCOC(=O)CCC,outcome,[1],inactive
same,outcome,[5],inactive
same,AC50,[2],15.1 µM (active)
same,outcome,[6],inactive
OCCCCC(O)CO (centres undefined),outcome,[1],inactive
same,outcome,[5],inactive
same,outcome,[2],inactive
same,outcome,[3],inactive
CC1(C)CCC[C@]2(C)[C@H]3CCO[C@]3(C)CC[C@@H]12,AC50,[7],31.2 µM (active) and 38.9 µM (active)
same,AC50,[8],32.6 µM (active) and 33.6 µM (active)
same,outcome,[4],inactive
same,outcome,[6],inactive
same,outcome,[3],inactive
CCC1(C)NC(=O)NC1=O (centres undefined),outcome,[1],inactive
same,outcome,[3],inactive
CCCCC(CC)C(=O)OC(C)C (centres undefined),outcome,[1],inactive
same,outcome,[4],inactive
same,outcome,[2],inactive
same,outcome,[3],inactive
C=CC(=O)OCCCC,outcome,[1],inactive
same,outcome,[5],inactive
same,outcome,[2],inactive
same,outcome,[6],inactive
CC(C)CCCCCCc1ccc(OCCOCCO)cc1,outcome,[1],inactive
same,AC50,[5],10.2 µM (active)
same,outcome,[6],inactive
CCc1ccc(O)c(OC)c1,outcome,[4],inactive
CCCCC1(COC(=O)CCC(=O)O)C(=O)N(c2ccccc2)N(c2ccccc2)C1=O,outcome,[4],inactive
same,AC50,[2],28 µM (active)
C#CC(C)N(C)C(=O)Nc1ccc(Cl)cc1 (centres undefined),outcome,[4],inactive
same,outcome,[2],inactive
same,outcome,[6],inactive
same,outcome,[3],inactive
CS(=O)(=O)c1ccc(Cl)cc1,outcome,[2],inactive
same,outcome,[3],inactive
Cc1ccc(N)c(S(=O)(=O)O)c1,outcome,[4],inactive
same,outcome,[2],inactive
CCCCCCCCN1CCCC1=O,outcome,[4],inactive
same,AC50,[2],7.53 µM (active)
same,outcome,[6],inactive
CC1(C)O[C@@H]2C[C@H]3[C@@H]4CCC5=CC(=O)C=C[C@]5(C)[C@@]4(F)[C@@H](O)C[C@]3(C)[C@]2(C(=O)CO)O1,outcome,[3],inactive
CCCC(=O)OCCc1ccccc1,outcome,[2],inactive
same,outcome,[3],inactive
C=Cc1ccc(C)cc1,outcome,[4],inactive
same,outcome,[2],inactive
COc1cccc(OC)c1O,outcome,[2],inactive
CC(=O)NCCO,outcome,[6],inactive
same,outcome,[3],inactive
C1CCCCC1,outcome,[2],inactive
same,outcome,[3],inactive
CCCC(=O)c1ccccc1,outcome,[4],inactive
same,outcome,[2],inactive
same,outcome,[3],inactive
CN(C)CCOc1ccc(/C(=C(/CCCl)c2ccccc2)c2ccccc2)cc1,outcome,[2],inactive
Cc1c(C2(c3cc(Br)c(O)c(Br)c3C)OS(=O)(=O)c3ccccc32)cc(Br)c(O)c1Br,outcome,[4],inactive
same,AC50,[2],13 µM (active)
same,outcome,[3],inactive
Nc1ccn([C@H]2CS[C@@H](CO)O2)c(=O)n1,outcome,[6],inactive
CCCC(=O)C(CC)Sc1ccoc1C (centres undefined),AC50,[4],33.6 µM (active)
same,AC50,[2],9.72 µM (active)
CCc1ncc(C)[nH]1,outcome,[4],inactive
same,outcome,[2],inactive
Cc1ccc(-c2ccccc2)cc1,outcome,[2],inactive
same,outcome,[3],inactive
c1ccc(CN(Cc2ccccc2)Cc2ccccc2)cc1,outcome,[4],inactive
same,outcome,[2],inactive
same,outcome,[6],inactive
O=CCc1ccccc1,AC50,[4],22.9 µM (active)
same,outcome,[3],inactive
CC(C)(C)c1ccc(C(=O)O)cc1,outcome,[4],inactive
same,outcome,[2],inactive
CC(C)(C)C1=CC(=O)C(C(C)(C)C)=CC1=O,AC50,[4],50 µM (active)
same,AC50,[2],5.78 µM (active)
CCCCCc1ccco1,AC50,[4],4.11 µM (active)
same,AC50,[2],2.75 µM (active)
OC[C@H]1O[C@@H]2O[C@H]3[C@H](O)[C@@H](O)[C@@H](O[C@H]4[C@H](O)[C@@H](O)[C@@H](O[C@H]5[C@H](O)[C@@H](O)[C@@H](O[C@H]6[C@H](O)[C@@H](O)[C@@H](O[C@H]7[C@H](O)[C@@H](O)[C@@H](O[C@H]8[C@H](O)[C@@H](O)[C@@H](O[C@H]9[C@H](O)[C@@H](O)[C@@H](O[C@H]1[C@H](O)[C@H]2O)O[C@@H]9CO)O[C@@H]8CO)O[C@@H]7CO)O[C@@H]6CO)O[C@@H]5CO)O[C@@H]4CO)O[C@@H]3CO,outcome,[4],inactive
same,outcome,[3],inactive
COc1ccccc1[N+](=O)[O-],outcome,[2],inactive
same,outcome,[3],inactive
Nc1ccc2c(O)cc(S(=O)(=O)O)cc2c1,outcome,[4],inactive
same,outcome,[2],inactive
same,outcome,[6],inactive
same,outcome,[3],inactive
C=C1CC[C@H](O)C/C1=C/C=C1\CCC[C@]2(C)[C@@H]([C@H](C)/C=C/[C@H](C)C(C)C)CC[C@@H]12,outcome,[4],inactive
same,AC50,[2],3.81 µM (active)
CCCCCC(C)=O,outcome,[4],inactive
same,outcome,[2],inactive
OCCOCCN1CCN(C2=Nc3ccccc3Sc3ccccc32)CC1,AC50,[2],5.77 µM (active)
C=CCCCCCCCCCC,outcome,[4],inactive
same,outcome,[3],inactive
O=[N+]([O-])c1cccc(Cl)c1,outcome,[6],inactive
CCOC(=O)C1OC1c1ccccc1 (centres undefined),outcome,[4],inactive
same,outcome,[2],inactive
CC(C)(C)OC(=O)c1ccc(O)cc1,AC50,[4],39.4 µM (active)
same,outcome,[2],inactive
CC1=CC[C@@]23C[C@@H]1C(C)(C)[C@@H]2CC[C@H]3C,outcome,[4],inactive
same,outcome,[3],inactive
CC(C)(CO)[C@@H](O)C(=O)NCCC(=O)O,outcome,[2],inactive
same,outcome,[6],inactive
O=P(O)(O)O,outcome,[3],inactive
CC(C)CCOC(=O)c1ccccc1,outcome,[2],inactive
same,outcome,[3],inactive
CC1(C)O[C@@H]2[C@@H](CO[C@@]3(COS(N)(=O)=O)OC(C)(C)O[C@@H]23)O1,outcome,[4],inactive
same,outcome,[2],inactive
